Screening data deposited in PubChem by several laboratories.
This is a sample that favours compounds with a hit; in the whole collection about 2.6% have one here.
NOD2 RIPK2 PPI – NOD2-RIPK2 protein interaction inhibition | O43353 | CHO BLA complementation NOD2-RIPK2, CCF4 ratio | inhibition, % at 4.98 µM | hit rate 0.38% among 360,000 | AID 624267; in the data active = inhibition above about 21%
Granule exo inh – blocks lytic granule exocytosis; hit rate 0.66% among 360,000; inhibition, % at 10 µM; AID 651702; TALL-104 LAMP-1 surface exposure, flow cytometry; cells stimulated with thapsigargin and PMA;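 active = inhibition above about 55%, limit read from the data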
TLR4 MyD88 comp – blocks binding of human TLR4 to MyD88; O00206+Q99836; HeLa CL3-4 TLR4/MyD88 BLA complementation, FRET ratio; inhibition, % at 8.4 µM; hit rate 0.18% among 200,000; AID 861; in the data active = inhibition above about 25%
PRMT1 inh – PRMT1 (human) inhibition, primary screen; recombinant PRMT1, activity-based probe fluorescence polarization; AID 652257; inhibition, % at 2.79 µM; hit rate 1.3% among 370,000; Q99873;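 active = inhibition above about 21% made by adding two undisclosed values, limit read from the data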
TLR9-MyD88 block – TLR9-MyD88 interaction inhibition. Q9NR96+Q99836. CHO BLA complementation TLR9-MyD88, CCF4 FRET ratio. inhibition, % at 4.98 µM. hit rate 0.21% among 340,000;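 active = inhibition above the mean over all tested compounds plus 3 SD, cut at about 21% in these data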
ABHD5 PLIN5 PPI – ABHD5-PLIN5 protein interaction inhibition | hit rate 0.78% among 360,000 | AID 602281 | Q00G26+Q8WTS1 | inhibition, % at 4 µM | Split G. princeps luciferase complementation, luminescence, 4 h;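 active = inhibition above the mean inhibition across every tested compound plus 3 SD, cut at about 22% in these data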
Target sequence (Q00G26 whole entry, looked up): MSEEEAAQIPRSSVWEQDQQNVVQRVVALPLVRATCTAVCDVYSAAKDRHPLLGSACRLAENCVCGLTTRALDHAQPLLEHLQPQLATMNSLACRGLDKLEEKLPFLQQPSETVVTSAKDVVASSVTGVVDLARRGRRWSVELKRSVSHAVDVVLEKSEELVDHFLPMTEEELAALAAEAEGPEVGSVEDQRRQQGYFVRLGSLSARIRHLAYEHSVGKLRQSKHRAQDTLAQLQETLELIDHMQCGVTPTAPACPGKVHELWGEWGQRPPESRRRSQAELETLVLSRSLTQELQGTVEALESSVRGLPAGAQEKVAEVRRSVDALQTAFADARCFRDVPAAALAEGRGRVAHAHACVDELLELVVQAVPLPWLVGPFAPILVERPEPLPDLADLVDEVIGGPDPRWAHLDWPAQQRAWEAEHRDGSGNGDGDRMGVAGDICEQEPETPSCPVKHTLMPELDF
Target sequence (Q8WTS1 whole entry, looked up): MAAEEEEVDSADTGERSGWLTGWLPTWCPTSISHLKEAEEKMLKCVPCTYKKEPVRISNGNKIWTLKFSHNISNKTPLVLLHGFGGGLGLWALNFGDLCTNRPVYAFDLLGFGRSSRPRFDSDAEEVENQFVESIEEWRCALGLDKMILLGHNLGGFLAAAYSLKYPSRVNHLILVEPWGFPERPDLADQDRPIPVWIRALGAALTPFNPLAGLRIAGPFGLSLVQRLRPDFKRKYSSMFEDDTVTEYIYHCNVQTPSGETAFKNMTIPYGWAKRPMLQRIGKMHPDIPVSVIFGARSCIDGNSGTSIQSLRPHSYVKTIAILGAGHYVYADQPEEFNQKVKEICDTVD
TLR4 MyD88 cnf – confirmation of human TLR4-MyD88 binding inhibitors; shares compounds with TLR4 MyD88 comp; HeLa CL3-4 BLA complementation, CCF4 FRET ratio; inhibition, % at 8.4 µM; hit rate 50% among 350;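 active = mean inhibition across three repeat runs above about 25% carried over from the earlier screen, limit read from the data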
BLA inhibitor ct – beta-lactamase inhibition flagged in TLR4-MyD88 counter-screen. shares compounds with TLR4 MyD88 comp. HeLa BLA reporter, CCF4 FRET ratio. inhibition, % at 8.4 µM. hit rate 63% among 350;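 active = mean inhibition over three repeats above about 26% taken from the earlier screen, limit read from the data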;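 note: HeLa cells stably expressing beta-lactamase reporter as counterscreen for TLR4-MyD88 inhibitors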
Numbers stand for hits; – = inactive; · = not tested or not shown.

SMILES | NOD2 RIPK2 PPI | Granule exo inh | TLR4 MyD88 comp | PRMT1 inh | TLR9-MyD88 block | ABHD5 PLIN5 PPI | TLR4 MyD88 cnf | BLA inhibitor ct
COc1ccc(N/C=C\C(=O)c2ccc3ccccc3c2)cc1 | – | – | · | – | – | – | · | ·
CCN(CC)S(=O)(=O)c1cccc(NC(=O)CN2C(=O)NC3(CCOc4ccccc43)C2=O)c1 (configuration not stated) | – | – | · | – | – | – | · | ·
Cc1ccsc1C(=O)OCC(=O)NC1CC1 | – | – | · | – | – | – | · | ·
CCOC(=O)C1=C(C(=O)OCC)C2N(Cc3ccc(Br)cc3)c3ccccc3[C@@]23C[C@@H](C(=O)OC)N(S(=O)(=O)c2ccc(OC)cc2)C3=N1 (some centres not stated) | · | · | · | – | · | · | · | ·
CCCC[C@H]1C2CC(OC(=O)Nc3cccc(F)c3)C(C2)[C@H]2CCCCN21 (some centres not stated) | · | · | · | – | · | · | · | ·
Cc1ccc(S(=O)(=O)NC(C(=O)Oc2ccc3c(C(F)(F)F)cc(=O)oc3c2)c2ccccc2)cc1 (configuration not stated) | – | – | 38 | – | – | – | 31 | 62
O=C(CSc1nnc(NC(=O)C2CC2)s1)Nc1ccccc1Cl | – | – | · | – | – | – | · | ·
COc1ccc(NC(=O)CSc2ccc3c4c(cccc24)C(=O)c2ccccc2-3)cc1 | – | – | 33 | – | – | – | – | –
N#Cc1cccc(NC(=O)CSc2ccc3c4c(cccc24)C(=O)c2ccccc2-3)c1 | – | – | 54 | – | – | – | 36 | 65
Cc1ccc(C)c(NS(=O)(=O)c2ccc(OCC(=O)NCc3ccco3)cc2)c1 | – | – | 26 | – | – | – | – | –
CC(C)OC(=O)[C@@H](Cc1ccccc1)N[C@H](/C=C/c1ccccc1)[C@@H](O)Cc1ccccc1 | · | · | · | – | · | · | · | ·
CCOc1ccc(N(CC(=O)NCc2ccccc2)S(=O)(=O)c2ccc(C)cc2)cc1 | – | – | · | – | – | – | · | ·
Cc1ccc(/C=C2\CCC3=C2OC(N)=C(C#N)C3c2ccc(C)cc2)cc1 (configuration not stated) | – | – | 34 | · | – | – | 29 | 66
N#CC1CC(c2ccc([N+](=O)[O-])cc2)=NN1c1ccc([N+](=O)[O-])cc1 (configuration not stated) | – | – | 56 | – | – | – | 56 | 83
O=C(CCCc1ccccc1)c1ccc2c(c1)OCCO2 | – | – | 25 | – | – | – | – | –
COC(=O)C[C@@H]1CC[C@H]2[C@@H](COc3ccc(NC(=O)Nc4ccccc4C)cc3C(=O)N2C)O1 | · | · | · | – | · | · | · | ·
CCCC1Cc2nc(N3CCCCC3)c(C#N)cc2CO1 (configuration not stated) | – | – | 26 | · | – | – | – | –
CC(=O)Nc1cccc(NC(=O)c2ccc(Br)cc2)c1 | – | – | – | – | – | – | · | ·
CC(=O)NS(=O)(=O)c1ccc(NC(=S)NC(=O)COc2ccccc2C)cc1 | – | – | 34 | – | – | – | – | –
CN(C)c1nc(C=C(C#N)C#N)c(Cl)n1-c1ccc(F)cc1 | – | – | 35 | – | – | – | 27 | –
Cc1[nH]nc2c1C(c1ccc(-c3ccccc3C#N)o1)C(C#N)=C(N)O2 (configuration not stated) | – | – | – | · | – | – | · | ·
Oc1ccc2ccccc2c1/C=N/Nc1nnc(-c2ncc[nH]2)c2ccccc12 | – | – | 33 | – | – | – | – | 50
C=CCN=C1NC(c2cccc(F)c2)C(C(=O)OC)=C(C)N1C (configuration not stated) | · | · | · | – | · | · | · | ·
Cc1n[nH]c(C)c1NC(=O)c1cc([N+](=O)[O-])ccc1Cl | – | – | 27 | – | – | – | – | –
CCCCC(CC)Cn1c2nc3ccccc3nc2c2c(=N)oc(C)nc21 (configuration not stated) | · | · | 48 | · | · | · | – | –
SMILES | NOD2 RIPK2 PPI | Granule exo inh | TLR4 MyD88 comp | PRMT1 inh | TLR9-MyD88 block | ABHD5 PLIN5 PPI | TLR4 MyD88 cnf | BLA inhibitor ct
CN(C)c1ccc(C2CC(c3ccccc3)=Nc3nc(-c4ccccc4)cn32)cc1 (configuration not stated) | · | · | 25 | · | · | · | – | –
CCSC1=NSC2=NC(=O)/C(=C\c3coc4ccccc4c3=O)C(=N)N12 | – | – | – | – | – | – | · | ·
O=C(NCCc1c[nH]c2ccccc12)OCc1cn(-c2cccc(Cl)c2)nn1 | · | · | · | – | · | · | · | ·
N#C/C(=C/c1cn(-c2ccccc2)nc1-c1cccc(OCc2ccccc2)c1)C(=O)NCCCn1ccnc1 | – | – | – | – | – | – | · | ·
COc1ccc(-c2nc(C#N)c(NCCN(C)C)o2)cc1 | – | – | 27 | – | – | – | – | –
COc1ccccc1CN(Cc1cc2cc(C)ccc2[nH]c1=O)Cc1nnnn1Cc1ccco1 | – | – | – | – | – | – | · | ·
CNC(=O)c1sc(N2N=C3/C(=C/c4ccccc4)CCCC3C2c2ccccc2)nc1C (configuration not stated) | – | – | 28 | · | – | – | – | 54
CN1CCCCC(NC(=O)c2ccc(Cl)cc2Cl)C1=O (configuration not stated) | · | · | · | – | · | · | · | ·
CCOC(=O)c1c(-n2cnnn2)sc2c1CCCC2 | – | – | · | – | – | – | · | ·
C=CCNc1sc(C(=O)c2ccc(Br)s2)c(N)c1C#N | – | – | 37 | – | – | – | – | 55
Cc1c(C(=O)N2CCCCC2)c(S(=O)(=O)NCc2ccc(Cl)cc2)c(C)n1C | – | – | · | – | – | – | · | ·
CN1C(=O)[C@@]2(O[C@H]3C=CC=CN3C3=C2C(=O)CCC3)c2cc([N+](=O)[O-])ccc21 | · | · | · | – | · | · | · | ·
C[n+]1ccccc1/C=C1\Sc2ccccc2N1CCO | – | – | · | – | – | – | · | ·
COc1cc2c3nnc(-c4ccc(F)cc4)c-3cn(Cc3cccc(F)c3)c2cc1OC | – | – | 26 | · | – | – | – | 50
O=C1N=c2ccccc2=C1c1sc(Nc2ccc(O)cc2)nc1O | – | – | 27 | – | – | – | – | –
CCCCCCn1c2c(c(=N)c3c1CCC3)CCC2 | – | – | 27 | – | – | – | – | –
CCCCc1c(-c2ccccc2OC)ncn1Cc1ccc(F)cc1F | · | · | · | – | · | · | · | ·
CCCCCCCn1c2c(c(=N)c3c1CCC3)CCCC2 | – | – | 26 | – | – | – | – | 26
CCOC(=O)Cn1cc(CN2C(C(=O)OC)CN(Cc3ccc(C)cc3)CCS2(=O)=O)nn1 (configuration not stated) | · | · | · | – | · | · | · | ·
